# Records with an inconclusive call do not appear. Activity calls are given as the source filed them. Rule for the calls: active = hit-call score of the fitted dose curve at least 0.9, where 1 is the maximum; inconclusive = response in the unintended direction; inactive = score below 0.9.
# Target: Cellular tumor antigen p53 (Homo sapiens) (UniProt P04637)
# Test: TOX21_p53_BLA_p2_ratio: Tox21 HCT-116 p53 Agonism Beta-lactamase Assay, Ratio, Phase 2 (AID 2283592)
# From the text: TOX21_p53_BLA_p2 is a cell-based, single-readout assay that uses HCT116, a human intestinal cell line, […] in a 1536-well plate.TOX21_p53_BLA_p2_ratio is an assay readout measuring reporter gene via receptor activity and designed using inducible reporter (beta lactamase induction) detected with GAL4 b-lactamase reporter gene. The signal is derived from the ratio of cleaved (ch2) to uncleaved (ch1) reporter gene substrate used as the measure of target activity.Data from the assay component TOX21_p53_BLA_p2_ratio was analyzed into 1 assay endpoint. This assay endpoint, TOX21_p53_BLA_p2_ratio, was analyzed in the positive analysis fitting direction relative to DMSO as the negative control and baseline of activity. Using a type of inducible reporter, gain-of-signal activity can be used to understand changes in the reporter gene as they relate to the gene TP53. Furthermore, this assay endpoint can be referred to as a primary readout, because this assay has produced multiple assay endpoints and this ratio serves a reporter gene function to understand target activity. To generalize the intended target to other relatable targets, this assay endpoint is annotated to the DNA binding intended target family, where the subfamily is tumor suppressor.
# Thawing Method: Place 14 mL of pre-warmed thaw medium into a 15 mL of conical tub. Remove the vial of cells to be thawed from liquid nitrogen and thaw rapidly by placing at 37C in a water bath with gentle agitation for 1-2 minutes. Decontaminate the vial by wiping with 70% ethanol before opening in a biological safety cabinet. Transfer the vial contents drop-wise into 14 mL of thaw medium in a sterile 15-mL conical tub. Centrifuge cells at 900 rpm for 4 minutes and resuspend in thaw medium. Transfer contents to the T75 tissue culture flask containing Thaw Medium and place flask in a humidified 37C/5% CO2 incubator. Switch to growth medium at first passage.Propagation Method: Aspirate medium, rinse once in DPBS, add 0.25% Trypsin/EDTA and swirl to coat the cell evenly. Add an equal volume of Growth Medium to inactivate Trypsin after 2-3 minutes incubation at 37C. Centrifuge cells at 900 rpm for 4 minutes and resuspend in growth medium. Cell should be passage or fed at least twice a week.Assay Protocol: Harvest cells from culture in growth medium and resuspend in assay medium. 2.2 Dispense 4000 cells/5 uL/well into 1536-well black/clear bottom plates using a Multidrop dispenser. After the cells were incubated at 37C for 5 hours, 23 nL of compounds dissolved in DMSO were transferred to the assay plate by a PinTool resulting in a 217-fold dilution. Incubate the plates for 16 hours at 37C, 5% CO2. Add 1 uL of 6X LiveBLAzer FRET B/G (CCF4-AM) Substrate Mixture to each well using a BioRAPTR dispenser and incubate the plates at room temperature for 2 hours. Measure fluorescence intensity at 460 and 530 nm emission and 405 nm excitation by an Envision detector. Data is expressed as the ratio of 460nm/530nm emissions. Add 4 uL of Cell-titer Glo to each well using BioRAPTR and incubate the plates at room temperature for 2 hours. Measure fluorescence intensity by a VewLux plate reader.
# Sequence of Cellular tumor antigen p53 (Homo sapiens) (P04637 whole entry, looked up): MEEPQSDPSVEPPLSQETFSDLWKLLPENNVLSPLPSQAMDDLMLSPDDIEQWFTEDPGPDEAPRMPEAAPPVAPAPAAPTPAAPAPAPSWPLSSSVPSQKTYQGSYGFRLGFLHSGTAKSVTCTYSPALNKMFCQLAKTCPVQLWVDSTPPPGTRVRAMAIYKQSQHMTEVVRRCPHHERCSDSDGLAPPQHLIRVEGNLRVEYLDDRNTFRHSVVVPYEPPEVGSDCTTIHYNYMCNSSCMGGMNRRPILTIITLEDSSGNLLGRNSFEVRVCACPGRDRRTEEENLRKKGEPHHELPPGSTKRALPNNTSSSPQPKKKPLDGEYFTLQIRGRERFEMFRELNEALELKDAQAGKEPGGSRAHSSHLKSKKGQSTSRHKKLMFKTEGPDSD
Structure (SMILES),outcome,AC50
C[N+]1(CCF)[C@@H]2CC[C@H]1CC(OC(=O)C(O)(c1ccccc1)c1ccccc1)C2 (stereo not given in full),inactive,
CCc1cc(OC)c(C[C@@H](C)N)cc1OC,inactive,
C1CCC2CCCCC2C1 (stereo not given),inactive,
FC(F)(F)c1cccc(C2=CCN(CCc3ccc4ccccc4c3)CC2)c1,inactive,
C=C1C[C@@H]2[C@H](CC[C@]3(C)C(=O)CC[C@@H]23)[C@@]2(C)C=CC(=O)C=C12,inactive,
C[C@H]1CCC[C@H](O)CCCCCc2cc(O)cc(O)c2C(=O)O1,inactive,
Cc1ccc(Cl)c(O)c1,inactive,
CCCCCCC#N,inactive,
C[C@]12Cc3nonc3C[C@@H]1CC[C@@H]1[C@@H]2CC[C@@]2(C)[C@H]1CC[C@]2(C)O,inactive,
CCCC1CCCCN1 (stereo not given),inactive,
CNC(=O)Oc1c(C(C)(C)C)cc(C)cc1C(C)(C)C,inactive,
ClC(Cl)(Cl)Br,inactive,
CCCCNCC(O)c1ccc(O)cc1 (stereo not given),inactive,
CNC(C)Cc1ccc2c(c1)OCO2 (stereo not given),inactive,
O=[N+]([O-])c1ccc(Oc2ccc(C(F)(F)F)cc2[N+](=O)[O-])cc1,inactive,
O=[N+]([O-])C(Br)Br,inactive,
COc1ccc(C(=O)c2c(C)n(CCN3CCOCC3)c3ccccc23)cc1,inactive,
CCCCCl,inactive,
CCOC(=O)C(Cl)C(C)=O (stereo not given),inactive,
OCC(Cl)CCl (stereo not given),inactive,

Structure (SMILES),outcome,AC50
COC(=O)COc1ccc(Cl)cc1Cl,inactive,
N[C@@H](Cc1ccc(Oc2cc(I)c(O)c(I)c2)c(I)c1)C(=O)O,inactive,
Cc1ccc2c(C)cccc2c1,inactive,
[Cl][Sb]([Cl])[Cl],inactive,
CCC(C)Cl (stereo not given),inactive,
CCC(C(N)=O)N1CCCC1=O (stereo not given),inactive,
CCCCCCCCCCCCCCCCCCn1cc[n+](C)c1,,8.42 µM (active)
COc1ccc(CO)cc1,inactive,
Oc1c(Cl)c(Cl)cc(Cl)c1Cl,,12.2 µM (active)
NC(=O)CS(=O)C(c1ccccc1)c1ccccc1 (stereo not given),inactive,
CC[C@H](OC(C)=O)C(C[C@H](C)NC)(c1ccccc1)c1ccccc1,inactive,
C[C@@H](Cc1ccccc1)NCCC(c1ccccc1)c1ccccc1,inactive,
Cc1cc(C)c(C(=O)P(=O)(C(=O)c2c(C)cc(C)cc2C)c2ccccc2)c(C)c1,inactive,
CCCC[N+](CCCC)(CCCC)CCCC,inactive,
CC(=O)C(Cl)(Cl)Cl,,1.29 µM (active)
[O]=[Cd],inactive,
BrCC(Br)(Br)Br,,84.7 µM (active)
CCOP(=S)(OCC)Oc1cnc2ccccc2n1,inactive,
Cc1cccc(C#N)c1,inactive,
CC(C)(O)C(Cl)(Cl)Cl,inactive,
